From PubChem BioAssay AID2641 (National Center for Advancing Translational Sciences (NCATS), 2010)
Values joined by “and” are separate entries in the source; they are usually repeats but may differ in a detail not shown here. Equal values may be shown once. Active and inactive are the calls of the source. How the calls were made is not given here.

Each compound was assayed against Lysosomal alpha-glucosidase (Homo sapiens) (UniProt P10253) (assay: qHTS Assay for Inhibitors of Human alpha-Glucosidase as a Potential Chaperone Treatment of Pompe Disease: Stabilizers of Alpha-Glucosidase Under Thermal Denaturation Conditions). Conditions: Recombinant GAA thermal denaturation, residual activity over time, hits give high values; at 0.31 µM unless noted.
Description: NIH Chemical Genomics Center [NCGC]
NIH Molecular Libraries Probe Production centers Network [MLPCN]
Assay Submitter (PI): Wei Zheng
Alpha-glucosidase is responsible for hydrolysis of terminal, non-reducing 1,4-linked alpha-D-glucose residues with release of alpha-D-glucose. It is a lysosomal hydrolase that is required for the degradation of a small percentage (1-3%) of cellular glycogen in human. Deficiency of this enzyme results in glycogen-storage disease type II (GSDII), also referred to as Pompe disease, an autosomal recessive disorder. Structurally normal glycogen is accumulated in lysosomes and cytoplasm in affected patients, primarily in muscle tissues. Excessive glycogen storage within lysosomes may interrupt normal functioning of other organelles and leads to cellular injury. In turn, this leads to enlargement and dysfunction of the entire organ involved (eg, cardiomyopathy and muscle weakness).
It has reported that the improper folding and trafficking of alpha-glucosidase resulting from the genetic mutations may account for a significant number of Pompe patients. […] We optimized this alpha-glucosidase assay in 1536-well plate format for identifying the novel small molecule inhibitors with the structures other than the sugar analogs in order to develop the new pharmacological chaperones.
This assay involves heating purified alpha-glucosidase (Myozyme) in the presence of inhibitors to observe potential stabilization of the enzyme. This binding assay is an indirect measure of chaperone activity, as stabilization may imply proper folding and trafficking of the enzyme to its functional site. Alpha-glucosidase was pre-incubated with only DMSO or 50x IC50 of compound before being exposed to 68 °C heat inactivation. The heating was measured over time, and it was observed that untreated alpha-glucosidase lost more of its activity over time than enzyme treated with compounds.
Temperature Denature Protocol for alpha-Glucosidase
Assay buffer: 50 mM citric acid (titrated with potassium phosphate to pH 5.0), 0.01% Tween-20
1. Prepare 80X solution alpha-glucosidase solution (3.2 nM*80=[…]) in assay buffer.
2. Divide solution into separate 1.5 ml tubes.
3. For each compound, add 50X IC50:
50x IC50 1-DNJ […]
50x IC50 of the […]
4. Incubate 10 min RT after compound addition.
5. Distribute 10 ul from each tube into PCR tubes.
6. Time course of heating: Heat solutions at 68C for 60 min, taking a set of tubes out at 10, 20, 30, 45, and 60 min, while keeping one set on ice whole time.
7. After heating, take out tubes and place on ice for a minimum of 5 min.
8. Transfer 10 ul solution to 790 ul (1:80 dilution) buffer in 1.5 ml tube.
9. Vortex and take three 20 ul aliquots and put in 384 plate.
10. Add 20 ul substrate solution to each well (100 uM 4-methylumbelliferyl alpha-D-glucopyranoside).
12. Add 25 ul stop solution (1 M NaOH, 1 M glycine pH 10).
13. Detect the assay plate in a ViewLux plate reader (PerkinElmer) with Ex=365 nm and Em=440nm.
In the case of `CC(=O)c1ccc(N2CCN(S(=O)(=O)c3ccc4c(c3)CC(=O)N4)CC2)cc1`, the residual activity vs control after 60 min heating is reported as 909% (active) and 724% (active) and 584% (active).
In the case of `O=C1Cc2cc(S(=O)(=O)N3CCN(c4ccc(O)cc4)CC3)ccc2N1`, the residual activity vs control after 60 min heating is reported as 170% (active).
In the case of `CC(=O)c1ccc(N2CCN(S(=O)(=O)c3cc4c(cc3Cl)NC(=O)C4)CC2)cc1`, the residual activity vs control after 60 min heating is reported as 675% (active).
`O=C1Cc2cc(S(=O)(=O)N3CCN(c4ccc(C(=O)O)cc4)CC3)ccc2N1` was tested, and the residual activity vs control after 60 min heating was 302% (active).
With `O=C1Cc2cc(S(=O)(=O)N3CCN(c4ccc([N+](=O)[O-])cc4)CC3)ccc2N1` the residual activity vs control after 60 min heating was 464% (active).
`N#Cc1ccc(N2CCN(S(=O)(=O)c3ccc4c(c3)CC(=O)N4)CC2)cc1` was tested, and the residual activity vs control after 60 min heating was 480% (active).
`O=Cc1ccc(N2CCN(S(=O)(=O)c3ccc4c(c3)CC(=O)N4)CC2)cc1` was tested, and the residual activity vs control after 60 min heating was 299% (active).
With `OCC1NCC(O)C(O)C1O` (stereo not drawn) the residual activity vs control after 60 min heating was 421% [at 0.016 µM] (active).
